# Assay outcomes: PubChem, Broad Institute
# This is one part of a sample in which hits are shown more often than they occur.
# Tgondii IFNg – T. gondii growth inhibition with IFN-gamma, primary screen, cell-based. actives 3.8% (n = 69,000). activity change, negative = inhibition, % (test concentration not listed). Toxoplasma gondii growth in IFN-gamma-treated host cells; stronger effect = lower value; in the data active means activity change below about -70%, passing the limit was not always enough;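 further: host cells are HeLa cells infected with Toxoplasma gondii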
# An asterisk follows results filed as active; ! = a repeat was not active.
SMILES,Tgondii IFNg
CC(C)C(=O)N1CCN(CC2CC2)CC2(CC(=O)N(C)C2)C1 (centres undefined),412.5
Cc1cnc(NCC2Cn3nnc(-c4ccnn4C)c3CO2)nc1 (centres undefined),-0.4
COCC(=O)N1C[C@@H]2OCCN(CCN3CCCC3)[C@H]2C1,-6.4
FC(F)(F)c1cccc(NC(=S)Nc2ccccn2)c1,-113.3*
O=C(NCCc1ccncc1)c1cc(Br)ccc1O,-75.8*
C=CCO[C@H]1CC[C@@H]2[C@@H]1OCCN2C(=O)c1oc2ccccc2c1C,-2.9
N#Cc1cc2c(c3c1CCc1ccccc1-3)-c1ccccc1CC2,-80.0*
COc1ccc(OC)c(C(O)CN2CCN(C(=O)c3ccccc3F)CC2)c1 (centres undefined),36.2
COc1ccc(S(=O)(=O)Nc2ccc3c(c2)C(=O)N([C@@H](C)CO)C[C@H](C)[C@@H](CN(C)Cc2ccc(C(F)(F)F)cc2)OCCCC[C@H](C)O3)cc1,-128.8*
CC(C)CCC1(C2CCNCC2)NC(=O)NC1=O (centres undefined),-11.2
Cc1ccc(CN2Cc3ccnn3CC(COCC3CC3)C2)s1 (centres undefined),-7.7
CCCN(Cc1cccnc1)Cc1cnc2c(-c3ccccc3)cnn2c1,-11.9
Cc1cc(Nc2ccccn2)cc(C2CCCN(C(=O)c3n[nH]c4c3CCCCCC4)C2)n1 (centres undefined),-85.6*
COc1ccc2[nH]c3c(c2c1)CN(C(=O)CC(C)n1nc(C)c(Cl)c1C)CC3 (centres undefined),49.7
Cc1nc2c(c(NC3CC3)n1)CCN(C(=O)CCC(=O)O)CC2,10.3
CC(C)NC(=O)N1CCC(c2cc3c(ncn3C)c(NCc3ccccc3)n2)CC1,-46.2
CCSc1nc(CC(=O)NCc2ccc(C(F)(F)F)nc2)cs1,-13.2
N#Cc1ccc(C(=O)N2C[C@H](OCc3cccnc3)[C@@H]3COC[C@@H]32)cc1,-22.0
Fc1ccc(-c2ccc(C3[C@@H]4CN(Cc5ccccc5)C[C@H]3N4)cc2)cc1 (some centres undefined),-32.6
Clc1ccc(/C=C2\CCCC3C2=NNC3c2ccc(Cl)cc2)cc1 (centres undefined),-92.3*
CCOc1ccc(NC(=O)Cn2c(=O)cc(C(=O)N3CCCCC3)c3ccccc32)cc1,4.3
Cn1c(-c2ccccc2)cnc1SCC(=O)Nc1ccc(Cl)cc1,6.8
Cn1c(=O)c2c(nc(SCC(=O)Nc3nc(-c4cccs4)cs3)n2C)n(C)c1=O,-102.8*
COc1ccc(CCC(C)NC(=O)c2ccc(C(C)(C)C)[nH]c2=O)cc1 (centres undefined),-33.4
Cn1nccc1C(=O)C1CCN(C(=O)C2CCCN2S(=O)(=O)c2cccs2)CC1 (centres undefined),-1.4
SMILES,Tgondii IFNg
Fc1cccc(CN2CCN(Cc3ncc[nH]3)CC2)c1,5.4
Cc1nc(CCNC(=O)c2ccc(=O)n(C)c2)sc1C,4.1
CC1COC2(CCN(c3ccc(C#N)cc3)CC2)C1 (centres undefined),-90.1*
COCC1(NC(=O)C(=O)Nc2ccc(C)cc2)CCCC1,101.5
Cc1oc(-c2ccc(NC(=O)Cc3cccc(F)c3)cc2)nc1Cn1cccn1,-87.2*
Clc1ccccc1CSc1nc(NCc2ccccc2)c2ccccc2n1,-48.7
Cc1nc2sccn2c(=O)c1CCN1CCC(=C(c2ccc(F)cc2)c2ccc(F)cc2)CC1,-77.1*!
Cc1ccc(-c2coc(-c3ccc(NC(=O)NCCc4ccccc4)cc3)n2)cc1,13.7
CCc1cc(CN2CCOc3c(O)cc(-c4cccc(Cl)c4)cc3C2)[nH]n1,-29.9
CN(C)CC(O)C1CCOC(C)(C)C1 (centres undefined),-1.1
Cc1ccccc1-c1nc(Cn2ccn3nc(-c4cccs4)cc3c2=O)c(C)o1,119.2
Cn1cc(C(=O)O)c(=O)c2ccccc21,-6.1
O=C(CCCOc1ccc(Cl)cc1Cl)NCc1ccccn1,13.4
CCc1nc(-c2cc(C(=O)NCCCO)c3ccccn23)cs1,-1.3
COc1ccccc1NC(=O)c1nnn(Cc2nc(-c3ccccc3)oc2C)c1C,-4.0
CCc1ccc(CNC(=O)Cn2ncc3c(N4CCOCC4)ncnc32)cc1,278.6
CCN(CC)c1ncnc2c1cnn2CC(=O)NCc1ccc(C)cc1,-85.8*
O=C(c1ccoc1)N1CCn2c(Cn3cncn3)cnc2C1,-3.7
Cc1ccc2[nH]cc(-c3ccc(S(N)(=O)=O)s3)c2c1,4.5
C=CC(=O)Nc1cccc(Nc2nc(Nc3ccc(NC4CN(CCF)C4)cc3OC)ncc2C(F)(F)F)c1,12.5
Nc1nnc(SCC(=O)NC(CF)Cc2ccccc2)s1 (centres undefined),3.9
CN(C)Cc1cc(=O)n2c(n1)CN(CC1CC1)CCC2,-12.6
O=C1Cc2cc(N3CC(C(=O)O)CC3=O)ccc2N1 (centres undefined),0.8
COC(=O)c1ccc(NC(=O)CSc2nnnn2Cc2ccc3c(c2)OCO3)cc1,-1.9
COCCCNC(=O)c1ccc(-c2nc(CN3CCc4ccccc43)c(C)o2)cc1,8.4
SMILES,Tgondii IFNg
CN1CCCC2(CCN(C(=O)Cc3nnc(N)s3)C2)C1=O (centres undefined),-17.9
CC1CCc2cc(F)ccc2N1C(=O)c1cc2cccnc2n(Cc2ccccc2F)c1=O (centres undefined),-28.1
Cc1ccc(C(=O)NCCc2sc(-c3ccc(F)cc3)nc2C)cc1,-57.8
NC1=Nc2ccc(Cl)cc2C1(O)c1ccccc1 (centres undefined),-96.7*
COc1cc2c(cc1OC)C(c1ccccc1Cl)N(c1ccc(C)cc1)C(=O)C2 (centres undefined),-91.0*
COc1cc2c(c(OC)c1OC)-c1c(cc3c(c1OC)OCO3)C[C@H](C)[C@@H](C)C2,-8.5
COc1ccc(-c2csc(CCN)n2)cc1,161.1
CCN(CC)c1ncnc2c1cnn2CC(=O)NCc1ccc(F)cc1,-94.0*
CN(C)C(=O)c1nc(CN2CCC3(CCCO3)CCC2=O)no1 (centres undefined),-29.0
COc1ccc(-c2nc(CN3C(=O)C(O)(c4cccc(F)c4)c4ccccc43)c(C)o2)cc1 (centres undefined),-74.1*
CO[C@@H]1CCN(S(=O)(=O)C2CC2)[C@H]1Cc1ccccc1,-3.8
COc1cccc(-c2nc(Cn3nnc(C(=O)Nc4cccc(Cl)c4C)c3C)c(C)o2)c1OC,-16.4
COc1ccc(C2c3[nH]c4ccccc4c3CCN2C(=O)c2ccncc2)cc1 (centres undefined),117.1
CC(=O)O[C@@H]1C[C@@]2(C)C(CC[C@@H]2C(C)=O)C2CCC3=CC(=O)CC[C@]3(C)C21 (some centres undefined),13.1
CCc1ccccc1S(=O)(=O)N1CCC2(CC1)Nc1cc(F)ccc1-n1cccc12,17.0
COc1ccc(-c2cc(C(=O)Nc3ccc(C)cc3-c3cc(C)[nH]n3)no2)cc1,-78.1*
O=C(CN1C(=O)CCc2cc(S(=O)(=O)N3CCCC3)ccc21)Nc1ccc2c(c1)OCCO2,17.4
CC(=O)CC1N(C2CCCCCC2)C(=O)C2N(C3CC3)C(=O)C3CC(=O)OC312 (centres undefined),21.9
COc1ccc(C(=O)Nc2cccc(-c3nc4ccccc4[nH]3)c2)cc1,-52.8
Cc1ccc(-c2nc(C)c(CCNC(=O)C(=O)Nc3cc(C)cc(C)c3)s2)cc1,-47.0
Cn1c(CCC(=O)N2CCNCC2C(=O)NC2CC2)nc2cccnc21 (centres undefined),-39.7
CC(CC(F)(F)F)NC1CCN(S(=O)(=O)c2ccccc2)CC1 (centres undefined),-3.2
O=C(Nc1ccccc1)Nc1ccccc1SCCS(=O)(=O)c1ccc(Cl)cc1,-54.1
